{"source": "PubChem BioAssay (NCATS)", "key": {"[1]": {"assay": "A High-Content qHTS Against Drug Library for the Identification of Small Molecules that Inhibit DYT1 Early Onset Primary Dystonia-Associated Cell Pathology (AID 1645839; calls by dose curve)", "settings": "HEK293 Flp-In EGFP-delE TorsinA, punctate imaging, 48 h; series mostly up to 46.1 µM", "outline": "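Cells were seeded and left for 24 h, then dosed with compound alongside tetracycline induction of mutant EGFP-TorsinA. They were incubated for 48 h, fixed in 4% paraformaldehyde, permeabilized and imaged for mislocalization (%pathology) and cell count.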"}, "[2]": {"target": "Cytochrome P450 2D6 (Homo sapiens) (UniProt P10635)", "sequence (P10635 whole entry, looked up)": "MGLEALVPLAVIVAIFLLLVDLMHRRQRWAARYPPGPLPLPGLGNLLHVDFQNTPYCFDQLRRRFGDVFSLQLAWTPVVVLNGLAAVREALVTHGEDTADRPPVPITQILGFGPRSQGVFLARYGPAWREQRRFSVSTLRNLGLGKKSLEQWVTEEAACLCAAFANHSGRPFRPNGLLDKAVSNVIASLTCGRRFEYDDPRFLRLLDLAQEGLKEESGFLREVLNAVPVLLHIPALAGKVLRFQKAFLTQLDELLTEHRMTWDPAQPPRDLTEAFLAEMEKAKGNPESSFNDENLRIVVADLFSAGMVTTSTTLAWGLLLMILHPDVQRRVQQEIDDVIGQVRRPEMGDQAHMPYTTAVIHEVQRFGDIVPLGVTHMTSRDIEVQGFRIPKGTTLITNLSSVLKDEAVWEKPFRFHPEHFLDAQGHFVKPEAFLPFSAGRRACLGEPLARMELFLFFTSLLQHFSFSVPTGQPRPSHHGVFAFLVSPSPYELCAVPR", "assay": "Cytochrome P450 family 2 subfamily D member 6 (CYP2D6) small molecule antagonists: luciferase biochemical (cell-free) qHTS assay (AID 1645840); further: nearly all actives have a fitted effect of over 55% in size; further: potency means the concentration at half of the fitted maximal effect", "settings": "P450-Glo CYP2D6 enzyme, luciferin luminescence, 1 h; series mostly up to 57.4 µM", "outline": "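P450-Glo CYP2D6 system: proluciferin substrate converted by enzyme to luciferin, read by luminescence proportional to activity. Enzyme-substrate mix with compound 10 min at room temperature, then NADPH regeneration 1 h before detection reagent.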"}, "[3]": {"target": "Cytochrome P450 2C9 (Homo sapiens) (UniProt P11712)", "sequence (P11712 whole entry, looked up)": "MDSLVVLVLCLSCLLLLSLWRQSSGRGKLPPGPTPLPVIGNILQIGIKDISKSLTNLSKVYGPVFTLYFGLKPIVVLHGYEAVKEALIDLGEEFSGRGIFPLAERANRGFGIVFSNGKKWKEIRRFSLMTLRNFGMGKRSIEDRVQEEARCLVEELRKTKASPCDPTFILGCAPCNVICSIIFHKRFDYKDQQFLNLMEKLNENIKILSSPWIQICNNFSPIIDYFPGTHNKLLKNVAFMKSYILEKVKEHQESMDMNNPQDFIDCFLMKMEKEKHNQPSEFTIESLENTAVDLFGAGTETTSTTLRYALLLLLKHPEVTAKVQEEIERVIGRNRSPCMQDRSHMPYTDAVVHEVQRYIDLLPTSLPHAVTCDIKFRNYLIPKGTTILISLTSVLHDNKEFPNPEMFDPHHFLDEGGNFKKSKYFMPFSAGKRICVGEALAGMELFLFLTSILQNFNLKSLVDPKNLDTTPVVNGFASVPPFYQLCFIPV", "assay": "Cytochrome P450 family 2 subfamily C member 9 (CYP2C9) small molecule antagonists: luciferase biochemical (cell-free) qHTS assay (AID 1645842); further: nearly all actives have a fitted effect of over 55% in size", "settings": "P450-Glo CYP2C9 enzyme assay, luciferin luminescence; series mostly up to 57.4 µM", "outline": "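P450-Glo CYP2C9 system: proluciferin substrate with enzyme in mix containing 0.4% BSA, 10 min at room temperature, then NADPH regeneration solution added and incubated 1 h at 37C. Detection reagent stopped reaction; luminescence read after 20 min as RLU.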"}, "[4]": {"target": "Cytochrome P450 3A4 (Homo sapiens) (UniProt P08684)", "sequence (P08684 whole entry, looked up)": "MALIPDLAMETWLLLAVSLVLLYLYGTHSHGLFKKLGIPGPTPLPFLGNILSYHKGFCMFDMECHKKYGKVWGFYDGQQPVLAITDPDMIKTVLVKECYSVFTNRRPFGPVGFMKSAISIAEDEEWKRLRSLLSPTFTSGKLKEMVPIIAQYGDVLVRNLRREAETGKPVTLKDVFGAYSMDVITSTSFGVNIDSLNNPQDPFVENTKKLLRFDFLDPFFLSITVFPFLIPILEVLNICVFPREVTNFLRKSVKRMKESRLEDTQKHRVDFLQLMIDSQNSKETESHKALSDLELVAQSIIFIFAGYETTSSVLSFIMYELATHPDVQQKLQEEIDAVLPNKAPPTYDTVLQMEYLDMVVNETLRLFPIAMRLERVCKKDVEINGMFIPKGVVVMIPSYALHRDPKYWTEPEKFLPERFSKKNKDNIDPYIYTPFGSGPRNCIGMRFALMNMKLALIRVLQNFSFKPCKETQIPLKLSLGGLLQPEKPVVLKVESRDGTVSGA", "assay": "Cytochrome P450 family 3 subfamily A member 4 (CYP3A4) small molecule antagonists: luciferase qHTS assay (AID 1645841); further: nearly all actives have a fitted effect of over 45% in size", "settings": "P450-Glo CYP3A4 enzyme assay, luciferin luminescence; series mostly up to 57.4 µM", "outline": "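P450-Glo CYP3A4 enzyme with proluciferin substrate preincubated 10 min with compound at room temperature, then NADPH regeneration 1 h. Luciferin detection reagent added for 20 min; luminescence recorded. Ketoconazole positive control.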"}, "[5]": {"assay": "Primary qHTS for small molecule stabilizers of the endoplasmic reticulum resident proteome: Secreted ER Calcium Modulated Protein (SERCaMP) assay (AID 1508630; active means well fitted curve in the direction sought with a large enough effect; an effect the other way counts as inactive or inconclusive)", "settings": "SH-SY5Y GLuc-SERCaMP (Gaussia luciferase released on ER calcium loss) secretion, thapsigargin, luminescence; series mostly up to 38.4 µM", "outline": "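The SH-SY5Y reporter protocol was run at 3 concentrations up to 38.3 uM (primary) or 11 concentrations (follow-up): 16 h compound, 100 nM thapsigargin for 4 h, then extracellular luciferase luminescence.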"}, "Papain (Carica papaya)": {"target": "Papain (Carica papaya) (UniProt P00784)", "sequence (P00784 whole entry, looked up)": "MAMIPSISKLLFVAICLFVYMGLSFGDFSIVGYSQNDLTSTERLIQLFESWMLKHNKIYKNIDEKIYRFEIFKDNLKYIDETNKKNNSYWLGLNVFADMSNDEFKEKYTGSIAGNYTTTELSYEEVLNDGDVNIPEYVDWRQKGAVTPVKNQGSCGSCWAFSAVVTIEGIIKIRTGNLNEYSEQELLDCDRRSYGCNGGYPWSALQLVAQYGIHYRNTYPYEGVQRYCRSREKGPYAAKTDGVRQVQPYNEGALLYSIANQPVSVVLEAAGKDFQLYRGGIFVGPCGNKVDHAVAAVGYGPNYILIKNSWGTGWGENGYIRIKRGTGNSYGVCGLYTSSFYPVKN", "assay": "Primary qHTS assay for inhibitors of the protease papain (AID 1645873; active means well fitted curve in the direction sought with a large enough effect; an effect the other way counts as inactive or inconclusive;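 further: papain turnover of Z-FR-AMC read as the AMC fluorescence gain over 10 min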)", "settings": "papain Z-FR-AMC cleavage, AMC fluorescence; series mostly up to 49.8 µM"}}, "note": "Results filed as inconclusive are left out. Where a call stands in place of a potency, no number is given. Active and inactive are the calls of the source. Unless noted, the call rests on the fitted dose curve; in most records, active means well fitted curve in the direction sought with a large enough effect in the repeat runs; inconclusive means weak or mixed curves; inactive means no such curve, though single readings can be large; an effect the other way counts as inactive or inconclusive. *1 amine or outer side, *2 acyl side, *3 side chain or, on linkers, in order; H or OH if unused. Where a SMILES comes first, the peptide text is derived from it. Bridges are numbered along the chain shown (N, C = ends). [ ]: non-standard residue; d: D form. The star is where a group is joined. ξ: configuration not given here. X10 = NC1=NCCC(C(N[*:1])C(=O)[*:2])N1; ΔAla(3-NHCONH2) = NC(=O)NC=C(N)C(=O)O; ξβ3hOrn = NCCCC(N)CC(=O)*; Dap = NC[CH](N)C(=O)O", "data": [{"smiles": "Cc1ccc(-c2ccccc2C#N)cc1", "values": [{"measurement": "Potency", "setting": "[1]", "result": "inactive"}, {"measurement": "Potency", "setting": "[2]", "result": "inactive"}]}, {"smiles": "C[N+]1(C)CCC(OC(=O)C(O)(c2ccccc2)C2CCCC2)C1", "note": "(centres undefined)", "values": [{"measurement": "Potency", "setting": "[1]", "result": "inactive"}]}, {"smiles": "CCN1CCN(C(=O)N[C@@H](C(=O)N[C@@H]2C(=O)N3[C@@H]2SC(C)(C)[C@H]3C(=O)O)c2ccccc2)C(=O)C1=O", "values": [{"measurement": "Potency", "setting": "[1]", "result": "inactive"}, {"measurement": "Potency", "setting": "[2]", "result": "inactive"}, {"measurement": "Potency", "setting": "[3]", "result": "inactive"}]}, {"smiles": "CN(C)[C@@H]1C(=O)C(C(N)=O)=C(O)[C@@]2(O)C(=O)C3=C(O)c4c(O)cccc4C[C@H]3C[C@@H]12", "values": [{"measurement": "Potency", "setting": "[1]", "result": "inactive"}, {"measurement": "Potency", "setting": "[2]", "result": "inactive"}, {"measurement": "Potency", "setting": "[4]", "result": "inactive"}, {"measurement": "Potency", "setting": "[3]", "result": "inactive"}]}, {"smiles": "CC(C)(C)c1cc(C=O)cc(C(C)(C)C)c1O", "values": [{"measurement": "Potency", "setting": "[1]", "result": "inactive"}, {"measurement": "Potency", "setting": "[2]", "result": "inactive"}]}, {"smiles": "CCOC(=O)c1ccc(OCCN2C[C@H](O)[C@@H](O)[C@H](O)[C@H]2CO)cc1", "values": [{"measurement": "Potency", "setting": "[1]", "result": "inactive"}, {"measurement": "Potency", "setting": "[2]", "result": "inactive"}, {"measurement": "Potency", "setting": "[4]", "result": "inactive"}, {"measurement": "Potency", "setting": "[3]", "result": "inactive"}]}, {"smiles": "CC(=O)N[C@@H](CCC(N)=O)C(=O)O", "values": [{"measurement": "Potency", "setting": "[1]", "result": "inactive"}, {"measurement": "Potency", "setting": "[2]", "result": "inactive"}, {"measurement": "Potency", "setting": "[3]", "result": "inactive"}]}, {"smiles": "CCCC(=O)c1cc(O)c(O)cc1O", "values": [{"measurement": "Potency", "setting": "[1]", "result": "inactive"}, {"measurement": "Potency", "setting": "[2]", "result": "31.7 µM (active)"}]}, {"smiles": "CCN(CC)CCNC(=O)c1ccc(NS(C)(=O)=O)cc1", "values": [{"measurement": "Potency", "setting": "[5]", "result": "inactive"}, {"measurement": "outcome", "setting": "Papain (Carica papaya)", "result": "inactive"}]}, {"smiles": "CC(C)NCCCC1(C(N)=O)c2ccccc2-c2ccccc21", "values": [{"measurement": "Potency", "setting": "[1]", "result": "inactive"}, {"measurement": "Potency", "setting": "[2]", "result": "3.89 µM (active)"}]}, {"smiles": "CC(=O)c1ccc(O)c(C(N)=O)c1", "values": [{"measurement": "Potency", "setting": "[1]", "result": "inactive"}, {"measurement": "Potency", "setting": "[2]", "result": "inactive"}, {"measurement": "Potency", "setting": "[3]", "result": "inactive"}]}, {"smiles": "Nc1ncnc2n[nH]c(Nc3ccc(F)cc3)c12", "values": [{"measurement": "Potency", "setting": "[5]", "result": "inactive"}, {"measurement": "outcome", "setting": "Papain (Carica papaya)", "result": "inactive"}]}, {"smiles": "Nc1nnnn1-c1ccccc1", "values": [{"measurement": "Potency", "setting": "[1]", "result": "inactive"}, {"measurement": "Potency", "setting": "[2]", "result": "inactive"}]}, {"smiles": "NCC(=O)O", "values": [{"measurement": "Potency", "setting": "[1]", "result": "inactive"}]}, {"smiles": "O=C(O)Cn1c(=O)n(Cc2ccc(Br)cc2F)c(=O)c2ccc(Cl)cc21", "values": [{"measurement": "Potency", "setting": "[1]", "result": "inactive"}, {"measurement": "Potency", "setting": "[2]", "result": "inactive"}]}, {"smiles": "NCCCC(N)CC(=O)NCC1NC(=O)C(CO)NC(=O)C(N)CNC(=O)C(C2CCN=C(N)N2)NC(=O)C(=CNC(N)=O)NC1=O", "note": "(stereo not drawn) (H-[Dap]S[Dap](ξβ3hOrn)[ΔAla(3-NHCONH2)][X10]; lactam 1-C; configuration not given here)", "values": [{"measurement": "% pathology change, negative = correction", "setting": "[1]", "result": "-14.9% [at 0.369 µM] (inactive)"}, {"measurement": "activity change, negative = inhibition", "setting": "[2]", "result": "0.741% [at 0.91 µM] (inactive)"}, {"measurement": "activity change, negative = inhibition", "setting": "[4]", "result": "-11.7% [at 0.91 µM] (inactive)"}, {"measurement": "activity change, negative = inhibition", "setting": "[3]", "result": "7.44% [at 0.91 µM] (inactive)"}]}]}
